# Experimental data: PubChem BioAssay (NCATS)
# Records with an inconclusive call do not appear. Values without a mark were called inactive. The call rests on the fitted dose curve; in most records, active means well fitted inhibition curve with a large enough effect; inconclusive means small, poorly fitted or top-dose-only effect, or effect the other way; inactive means flat fitted curve, though single readings scatter.
# Target: ATP-dependent 6-phosphofructokinase (Trypanosoma brucei brucei) (UniProt O15648)
# Assay: qHTS Assay to Find Inhibitors of T. brucei phosphofructokinase: hit validation (AID 492961);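 further: luminescence reports ADP formed as PFK phosphorylates fructose-6-phosphate with ATP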
# Conditions: T. brucei PFK, ADP-Glo luminescence; series mostly up to 51.4 µM; activity change, negative = inhibition: at the top concentration
# Procedure, shortened: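 Reaction: 0.1 M triethanolamine pH 8.0, 5 mM MgCl2, F6P 0.5 mM, ATP 0.1 mM, PFK 1.25 nM, 45 min RT. Read-out: ADP-Glo luminescence. Analysis: concentration-response fits, classed by r2 and efficacy.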
# On the % scale 0 is the no-effect control and ±100 the full control effect.
# Sequence of ATP-dependent 6-phosphofructokinase (Trypanosoma brucei brucei) (O15648 whole entry, looked up): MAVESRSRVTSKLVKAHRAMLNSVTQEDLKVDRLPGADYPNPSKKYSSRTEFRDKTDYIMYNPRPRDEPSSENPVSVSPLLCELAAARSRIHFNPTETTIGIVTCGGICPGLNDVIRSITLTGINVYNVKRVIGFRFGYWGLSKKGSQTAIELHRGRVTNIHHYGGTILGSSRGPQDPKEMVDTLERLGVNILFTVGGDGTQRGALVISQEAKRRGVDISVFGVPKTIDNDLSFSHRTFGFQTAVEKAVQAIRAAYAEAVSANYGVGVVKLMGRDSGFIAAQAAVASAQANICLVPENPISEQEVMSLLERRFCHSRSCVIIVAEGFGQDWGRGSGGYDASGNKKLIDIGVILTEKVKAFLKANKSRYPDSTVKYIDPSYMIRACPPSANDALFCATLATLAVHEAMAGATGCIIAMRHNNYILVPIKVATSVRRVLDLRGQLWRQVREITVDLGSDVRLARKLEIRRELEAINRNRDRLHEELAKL
row,SMILES,"activity change, negative = inhibition"
1,O=C(CCN1CCN2CCCC2C1)N1c2ccccc2Sc2ccc(Cl)cc21 (stereo unspecified),12.8%
2,Cc1cc(C)cc(OCC2CNC(=O)O2)c1 (stereo unspecified),9.48%
3,CC(C)NCC(O)c1ccc2ccccc2c1 (stereo unspecified),-4.27%
4,CCC(C(=O)OCCOCCN(CC)CC)c1ccccc1 (stereo unspecified),-10.8%
5,Nc1ccc(S(=O)(=O)Nc2cnc3ccccc3n2)cc1,0.0824%
6,CC[C@H](c1ccc(O)cc1)[C@@H](CC)c1ccc(O)cc1,-1.92% [at 24.3 µM]
7,O=C(Oc1cccc2cccnc12)c1ccccc1,13.3%
8,FC1(F)C(F)(F)C(F)(F)C2(F)C(F)(F)C(F)(F)C(F)(F)C(F)(F)C2(F)C1(F)F (stereo unspecified),0%
9,NC(N)=NN=C(/C=C/c1ccc([N+](=O)[O-])o1)/C=C/c1ccc([N+](=O)[O-])o1,-13.2%
10,CCOC(=O)C(C#N)=C(c1ccccc1)c1ccccc1,-6.41%
11,CCOC(=O)c1ccc(N)cc1,-0.324% [at 24.3 µM]
12,Nc1ccc(S(=O)(=O)NCc2ccccc2)cc1,-4.84%
13,FC(F)(F)C(F)(F)C(F)(F)C(F)(F)C(F)(F)C(F)(F)C(F)(F)C(F)(F)Br,0.148%
14,Cc1cc(CC(=O)O)c(C)n1-c1ccc(Cl)cc1,-6.24%
15,NS(=O)(=O)c1ccc(Cl)c(S(N)(=O)=O)c1,5.68%
16,CN(Cc1ccc(C(C)(C)C)cc1)Cc1cccc2ccccc12,11.6%
